The values below come from PubChem BioAssay (Tox21).

Unmarked numbers belong to inactive results. Calls of active or inactive are those of the source. Calls follow the shape of the dose curve; as a rule, active = well fitted curve in the direction sought with a large enough effect in the repeat runs; inconclusive = weak or mixed curves; inactive = flat fitted curve, though single readings scatter.
% is scaled to controls: 0 for no effect and ±100 for the full control effect.

The nature of the assay: qHTS assay to test for compound auto fluorescence at 535 nm (green) in HEK293 cells (AID 720680). The conditions noted are these: green autofluorescence 485/535 nm; series mostly up to 91.3 µM; fluorescence, % of fluorescein: at the top concentration. (In general: qHTS replaces the single test concentration by a dilution series.)
On to `O=S(=O)(Oc1ccc(Cl)cc1)c1ccccc1`, for which the “fluorescence, % of fluorescein” value was 0.0346%.
On the same count and under the same terms, then `CN1CCN(C(c2ccccc2)c2ccccc2)CC1`, with 0.0022% [at 18.6 µM]; and `COS(=O)(=O)C(F)(F)F`, with 0.0024% [at 95.7 µM].
Turning to `C=C(C)C(=O)OCC`, the “fluorescence, % of fluorescein” value was -0.0167% [at 95.7 µM].
`CCC(Cl)CCC(Cl)C(Cl)CC(Cl)C(Cl)C(Cl)CCl` (stereo not drawn): the “fluorescence, % of fluorescein” value was 0.0341%.
The same measure, in the same setting: the value for `O=[N+]([O-])c1ccc2[nH]ncc2c1` was 0.0613%; that for `O=S(c1cc(Cl)cc(Cl)c1O)c1cc(Cl)cc(Cl)c1O` was 0.0753% [at 46 µM]; that for `Clc1ccc(Cn2c(CN3CCCC3)nc3ccccc32)cc1` was 0.026% [at 18.6 µM].
On to `O=C1c2ccccc2S(=O)(=O)N1CCCCN1CCN(c2ncccn2)CC1`, for which the “fluorescence, % of fluorescein” value was 0.0179% [at 46 µM].
Consider `C/C(=C(\CCOP(=O)(O)O)SC(=O)c1ccccc1)N(C=O)Cc1cnc(C)nc1N`, for which the fluorescence, % of fluorescein was -0.205% [at 18.6 µM].
Turning to `CCC(C)(C)CC`, the “fluorescence, % of fluorescein” value is 0.0448% [at 95.7 µM].
For `NC(=O)C(c1ccccc1)(c1ccccc1)[C@@H]1CCN(CCc2ccc3c(c2)CCO3)C1`, the “fluorescence, % of fluorescein” value is 0.0505% [at 46 µM].
Still for that read-out and setting: then `O=C(c1ccc(F)cc1)C1CCN(CCn2c(=S)[nH]c3ccccc3c2=O)CC1`, with 0.0396% [at 46 µM]; and `COc1ccc(C(=O)c2ccc(OC)cc2O)c(O)c1`, with 0.0172%; and `CCCCC(CC)COC(=O)CCCCCCCCC(=O)OCC(CC)CCCC` (stereo not drawn), with -0.0695%.
The same measure, in the same setting: then `c1ccc(CNCCNCc2ccccc2)cc1`, with 0.0059% [at 46 µM]; and `C#CCN(C)CCCOc1ccc(Cl)cc1Cl`, with -0.104% [at 46 µM]; and `CC(=O)c1ccc2c(c1)N(CCCN(C)C)c1ccccc1S2`, with -0.246% [at 18.6 µM].
The same measure, in the same setting: then `CCCCCCCCCCCCCCCCCCOS(=O)(=O)O`, with 0.0017%; and `Brc1c2ccccc2cc2ccccc12`, with -0.0045%; and `O=C(NCCO[N+](=O)[O-])c1cccnc1`, with -0.0137% [at 46 µM].
`CCOc1ccc(O)cc1`: the “fluorescence, % of fluorescein” value is -0.135%.
Take `C=C1[C@H]2CC[C@@H]3[C@H]2C(C)(C)CCC[C@]13C`: the “fluorescence, % of fluorescein” value was 0.024%.
Same read-out and setting: the value for `CCCCC(CC)CN1C(=O)C2C3C=CC(C3)C2C1=O` (stereo not drawn) was -0.0313%; that for `CC(C)CC(=O)C1C(=O)c2ccccc2C1=O` was 0.0198%.
Same read-out and setting: the value for `CC1OC(=O)C(C)OC1=O` (stereo not drawn) was -0.0083%; that for `OC(CN1CCC(Cc2ccc(F)cc2)CC1)c1ccc(Cl)cc1` (stereo not drawn) was 0.0152% [at 46 µM]; that for `CCCCC(=O)OCC(=O)[C@H]1[C@H](C)C[C@H]2[C@@H]3C[C@H](F)C4=CC(=O)C=C[C@]4(C)[C@@]3(F)[C@@H](O)C[C@@]21C` was -0.0274% [at 46 µM].
Turning to `CC(C)C[C@H]1C(=O)N2CCC[C@H]2[C@]2(O)O[C@](NC(=O)[C@@H]3C=C4c5cccc6[nH]c(Br)c(c56)C[C@H]4N(C)C3)(C(C)C)C(=O)N12`, the call was inactive.
For the molecule `CC(C)(CO)[N+](=O)[O-]`, the “fluorescence, % of fluorescein” value is 0.0226%.
On to `O=C(OCCc1ccccc1)c1ccccc1`, for which the “fluorescence, % of fluorescein” value was -0.0033%.
Same read-out and setting: then `COc1ccc(S(=O)(=O)N2C(=O)[C@@](c3ccccc3OC)(N3C[C@H](O)C[C@H]3C(=O)N(C)C)c3cc(Cl)ccc32)c(OC)c1`, with -0.0085%; and `O=C1OC(CN2CCOCC2)CN1/N=C/c1ccc([N+](=O)[O-])o1` (stereo not drawn), with -0.416% [at 18.6 µM]; and `OC[C@H]1O[C@@H](OCCc2ccc(O)cc2)[C@H](O)[C@@H](O)[C@@H]1O`, with 0.032% [at 46 µM].
The same measure, in the same setting: the value for `Cc1[nH]c(C)c(Cl)c(=O)c1Cl` was 0.0167% [at 46 µM]; that for `CCCCCCCN` was -0.0044% [at 95.7 µM]; that for `C[Si](C)(CCCN)O[Si](C)(C)CCCN` was 0.0257%.
Consider `CCOC(=O)C(F)(F)F`, for which the “fluorescence, % of fluorescein” value was 0.0232%.
